Assay outcomes deposited in PubChem by several laboratories.
LYPLA2 inh – counter-screen for PME1 inhibitors: inhibitors of human LYPLA2; inhibition, % at 5.9 µM; O95372; AID 2177; recombinant LYPLA2, FP-Rh probe fluorescence polarization; hit rate 0.38% among 320,000;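 active = inhibition above the screen-wide mean plus 3 SD, limit set per campaign, cut at about 26% in these data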;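 note: 0% = LYPLA2 with DMSO and 100% = wells lacking LYPLA2 enzyme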
Target sequence (O95372 whole entry, looked up): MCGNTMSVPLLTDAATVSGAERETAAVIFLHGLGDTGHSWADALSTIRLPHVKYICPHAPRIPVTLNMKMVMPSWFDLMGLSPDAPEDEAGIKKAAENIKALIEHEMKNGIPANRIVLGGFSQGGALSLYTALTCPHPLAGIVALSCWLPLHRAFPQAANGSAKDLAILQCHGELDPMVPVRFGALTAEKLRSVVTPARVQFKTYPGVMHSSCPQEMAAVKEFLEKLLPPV
MEX-5 binding – C. elegans MEX-5 TCR-2 RNA binding activity; Q9XUB2; MEX-5/FITC-TCR2 RNA binding, fluorescence polarization; stronger effect = lower value; activity score (negative = inhibition of binding), % at 10 µM; hit rate 0.38% among 300,000;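 active = inhibition past about -25% in most replicates, and total fluorescence under double the plate's negative control median, limit read from the data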;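 note: 0% = DMSO and -100% = 5 µM competing unlabeled TCR2 RNA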
PME-1 inh – PME-1 (human) inhibition; Q9Y570; recombinant PME-1, FP-Rh probe fluorescence polarization; inhibition, % at 5.9 µM; hit rate 0.53% among 320,000; AID 2130;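 active = inhibition above the campaign mean of all compounds plus 3 SD, cut at about 26% in these data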;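 note: competitive labeling of PME-1 active site by serine hydrolase directed probe; 0% = PME-1 with DMSO and 100% = wells lacking PME-1 enzyme; inhibitors block probe labeling so polarization falls and inhibition rises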
LYPLA1 counter – counter-screen for PME1 inhibitors: inhibitors of human LYPLA1; hit rate 0.16% among 320,000; recombinant LYPLA1, FP-Rh probe fluorescence polarization; O75608; inhibition, % at 5.9 µM;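 active = inhibition above the mean of all tested compounds plus 3 SD, set per campaign, cut at about 14% in these data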;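 note: inhibitors block serine hydrolase probe labeling of LYPLA1 so polarization falls; 0% = enzyme with DMSO and 100% = wells lacking LYPLA1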
Target sequence (O75608 whole entry, looked up): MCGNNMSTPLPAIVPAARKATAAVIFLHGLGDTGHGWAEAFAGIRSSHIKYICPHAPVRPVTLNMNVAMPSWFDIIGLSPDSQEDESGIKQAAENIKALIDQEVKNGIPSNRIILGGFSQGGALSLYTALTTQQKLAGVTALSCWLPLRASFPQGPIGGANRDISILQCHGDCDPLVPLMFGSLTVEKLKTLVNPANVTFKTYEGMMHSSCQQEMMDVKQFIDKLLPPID
Fam108B inh – blocks mouse Fam108B hydrolase in RBBP9 counter-screen; recombinant Fam108B, FP-Rh probe fluorescence polarization; inhibition, % at 9.51 µM; hit rate 0.33% among 300,000;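 active = inhibition above the screen mean inhibition plus 3 SD, computed separately per campaign, cut at about 18% in these data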;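 note: inhibitors lower polarization as less probe binds the enzyme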
PREPL inhibitor – inhibitors of human prolyl oligopeptidase-like enzyme PREPL; recombinant PREPL, fluorescence polarization activity-based probe; inhibition, % at 5.96 µM; hit rate 0.68% among 320,000;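 note: 0% = enzyme with DMSO and 100% = wells lacking enzyme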
PREPL inh cf – human PREPL inhibition, confirmation; shares compounds with PREPL inhibitor; recombinant PREPL, fluorescence polarization activity probe; inhibition, % at 5.96 µM; hit rate 67% among 2,000;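 note: 0% = protein with DMSO and 100% = wells lacking protein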
Starred values were filed as active, the others as inactive. A selection: hits, their analogues and other compounds. The true share with any hit is near 1.6%. Cut-off read from the data, not from the text of the source, unless noted: active = inhibition above about 43%; inactive = the rest.

Screening Cc1c(C(=O)N2CCN(c3ccccn3)CC2)sc2ncnc(N3CCN(c4ccccc4)CC3)c12 returned LYPLA2 inh 4, MEX-5 binding 1, PME-1 inh 2, LYPLA1 counter 2, Fam108B inh -2, PREPL inhibitor 44* and PREPL inh cf 28.
Screening Cc1cc([N+](=O)[O-])ccc1N=Nc1c(N)[nH]n(-c2ccccc2)c1=O returned LYPLA2 inh -5, MEX-5 binding 2, PME-1 inh 0, LYPLA1 counter -2, Fam108B inh 4 and PREPL inhibitor 6.
For CCN1CCN(C(=O)C(C)Nc2ccc(OC)cc2OC)CC1 (stereo not drawn) the results were LYPLA2 inh -4, MEX-5 binding -5, PME-1 inh -3, LYPLA1 counter -3, Fam108B inh 5, PREPL inhibitor 50* and PREPL inh cf 46*.
For CC(C)CCN1CCN(CC(c2ccccc2)c2ccccc2)CC1CCO (stereo not drawn) the results were LYPLA2 inh 0, MEX-5 binding 0, PME-1 inh -2, LYPLA1 counter -1, Fam108B inh -4 and PREPL inhibitor 4.
`COc1nc(NCCN2CCOCC2)nc(Nc2ccc([N+](=O)[O-])cc2)n1` gave LYPLA2 inh -8, MEX-5 binding 0, PME-1 inh -2, LYPLA1 counter 0, Fam108B inh -2, PREPL inhibitor 47* and PREPL inh cf 41.
C#CCOCCOCCOCCNc1nc(N2CCN(C(=O)CCCCCCCCCCNC(=O)Cn3cc(C[C@@H](C)O)nn3)CC2)nc(N2CCN(C(=O)CCCCCCCCCCNC(=O)[C@H](CCCCN)n3cc(C[C@@H](C)CC)nn3)CC2)n1 was read as LYPLA2 inh 3, PME-1 inh -2, LYPLA1 counter -3, Fam108B inh -4 and PREPL inhibitor 29.
`CC(C)Oc1ccc(C(CCNCc2ccc(O)cc2)c2ccccc2)cc1` (stereo not drawn) gave MEX-5 binding 4.
Screening Cc1ccccc1OCCCC(=O)Nc1ccc(N2CCOCC2)cc1 returned LYPLA2 inh -1, MEX-5 binding -1, PME-1 inh 2, LYPLA1 counter 3, Fam108B inh 4, PREPL inhibitor 50* and PREPL inh cf 34.
For c1ccc(CCNc2nc(-c3ccccn3)nc3ccccc23)cc1 the results were LYPLA2 inh -5, MEX-5 binding -1, PME-1 inh -1, LYPLA1 counter 1, Fam108B inh 1, PREPL inhibitor 73* and PREPL inh cf 77*.
`CCCCCCC(=O)N1C/C=C\C(c2ccc(OC)cc2)N(Cc2ccc(F)cc2)C(=O)[C@H]1Cc1ccccc1` (stereo partly drawn) gave LYPLA2 inh -2, MEX-5 binding 3, PME-1 inh 0, LYPLA1 counter -3, Fam108B inh 7, PREPL inhibitor 48* and PREPL inh cf 44*.
CCCCC1=CC2=C(c3ccco3)C(=O)C(C)(OC(=O)c3ccc(OC)cc3)C(=O)C2=CN1CCN1CCOCC1 (stereo not drawn) was read as LYPLA2 inh -3, MEX-5 binding -38*, PME-1 inh 3, LYPLA1 counter -2, Fam108B inh 2, PREPL inhibitor 59* and PREPL inh cf 47*.
For COc1ccc2nc3cc(Cl)ccc3c(Nc3cc(CN4CCCC4)c(O)c(CN4CCCC4)c3)c2n1 the results were LYPLA2 inh 7, MEX-5 binding -36*, PME-1 inh 7, LYPLA1 counter -3, Fam108B inh 2, PREPL inhibitor 64* and PREPL inh cf 54*.
For CN(C)c1nc(OCCNC(=O)COc2ccc(Cl)cc2Cl)nc(N(C)C)n1 the results were LYPLA2 inh 2, MEX-5 binding 0, PME-1 inh 5, LYPLA1 counter -3, Fam108B inh 3 and PREPL inhibitor 1.
`Cc1ccc(NC(=O)N2CCOCC2)c(C)c1` gave LYPLA2 inh 6, MEX-5 binding -4, PME-1 inh 1, LYPLA1 counter -4, Fam108B inh 5, PREPL inhibitor 87* and PREPL inh cf 3.
`COc1nc(N)nc(NC23CC4CC(CC(C4)C2)C3)n1` gave LYPLA2 inh 0, MEX-5 binding 1, PME-1 inh 4, LYPLA1 counter 1, Fam108B inh -2 and PREPL inhibitor 6.
COc1ccc(-c2cn[nH]c2-c2ccc(OCc3ccccc3)cc2O)cc1OC was read as LYPLA2 inh 2, MEX-5 binding 2, PME-1 inh 7, LYPLA1 counter -6, Fam108B inh 3, PREPL inhibitor 49* and PREPL inh cf 32.
